In PubChem BioAssay AID1851 (National Center for Advancing Translational Sciences (NCATS), 2009):
Several values for one entry are separate records, joined by “and”; a condition that tells them apart may be missing. Equal entries are not always repeated. Out of some 16,000 compounds screened, about 5,800 (36%) were called active. Not shown: some 23% with an inconclusive outcome. The call rests on the fitted dose curve; in most records, active means well fitted curve in the direction sought with a large enough effect; inconclusive means small, poorly fitted or top-dose-only effect, or effect the other way; inactive means no such curve, though single readings can be large or run the other way. The list shows a part of the results.

What follows are molecules tested against Cytochrome P450 2C19 (Homo sapiens) (UniProt P33261) (assay: Cytochrome panel assay with activity outcomes). Conditions: recombinant CYP, pro-luciferin dealkylation, luminescence, p450-cyp2c19; series mostly up to 57.1 µM.
Sequence of Cytochrome P450 2C19 (Homo sapiens) (P33261 whole entry, looked up): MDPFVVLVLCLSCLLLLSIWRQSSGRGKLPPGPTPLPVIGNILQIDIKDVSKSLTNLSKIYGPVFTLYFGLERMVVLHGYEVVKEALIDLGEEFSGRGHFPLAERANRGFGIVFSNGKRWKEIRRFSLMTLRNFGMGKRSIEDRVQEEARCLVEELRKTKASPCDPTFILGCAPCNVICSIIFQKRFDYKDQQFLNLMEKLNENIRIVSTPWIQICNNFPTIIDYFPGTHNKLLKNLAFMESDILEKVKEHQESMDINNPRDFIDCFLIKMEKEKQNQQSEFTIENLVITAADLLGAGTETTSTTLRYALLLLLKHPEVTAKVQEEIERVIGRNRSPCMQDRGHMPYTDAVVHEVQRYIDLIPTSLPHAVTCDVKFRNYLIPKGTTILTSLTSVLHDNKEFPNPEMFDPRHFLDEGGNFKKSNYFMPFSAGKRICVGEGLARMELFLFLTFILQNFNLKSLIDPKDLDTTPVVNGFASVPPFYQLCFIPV
On the % scale 0 is the no-effect control and ±100 the full control effect.

Compound	AC50	activity, negative = inhibition
COc1ccc(O[C@H]2C=C[C@@H](c3ccccc3)O[C@H]2COC(=O)CC/C(C)=N\O[C@@H](C)c2cn([C@H]3COC[C@H]3O)nn2)cc1	2.51 µM (active)	–
CC(=O)CCCCn1c(=O)c2c(ncn2C)n(C)c1=O	–	-8.94% [at 25.6 µM] (inactive)
Clc1ccc(COn2c(-c3ccccc3)nc3ccccc32)cc1	0.141 µM (active)	–
CSc1nc(C)cc(SC(C(C)=O)C(=O)Nc2ccccc2)n1 (stereo not given)	inactive	–
CC[C@@H](CS(=O)(=O)O)[N+](=O)[O-]	–	45% [at 11.4 µM] (inactive)
C(=C\c1nnc(-c2cccs2)o1)/c1ccccc1	22.4 µM (active)	–
Nc1ccc(S(=O)(=O)c2ccc(NC(=O)c3cccnc3)cc2)cc1	–	3.12% [at 11.4 µM] (inactive)
COc1ccc(C[C@@H]2c3cc(OC)c(OC)cc3CC[N@+]2(C)CCC(=O)OCCCCCOC(=O)CC[N@@+]2(C)CCc3cc(OC)c(OC)cc3[C@H]2Cc2ccc(OC)c(OC)c2)cc1OC	–	-12.9% [at 25.6 µM] (inactive)
COc1ccc(-n2c(N)c(C(=O)NCc3ccco3)sc2=S)cc1	17.8 µM (active)	–
COc1ccc(NC(=O)N2CCC3(CC2)CCN(C(=O)c2csnn2)CC3)cc1	inactive	–
Cc1ccc(N=CC2=C(O)CC(c3ccco3)CC2=O)cc1 (stereo not given)	7.94 µM (active)	–
C=CC[C@@H]1C=C[C@H](O/N=C(\C)CCN2CCc3nc(-c4ccccc4)c(-c4ccccc4)cc3C2)[C@H](CO)O1	–	-25.6% [at 11.4 µM] (inactive)
CCOC(=O)c1cc2sc(C)cc2n1CCCN1C(=O)c2ccccc2C1=O	3.98 µM (active)	–
CC(C)=CCC/C(C)=C/CC/C(C)=C/CSc1ccccc1C(=O)O	inactive	–
CS(=O)(=O)c1ccc([C@H](O)[C@H](CO)NC(=O)C(Cl)Cl)cc1	inactive	–
CC(=O)OC[C@@H]1O[C@H](C/C=N\O[C@@H](C)c2cn([C@H](CO)Cc3ccccc3)nn2)C=C[C@@H]1OC(C)=O	–	25.9% [at 11.4 µM] (inactive) and 17.9% [at 11.4 µM] (inactive)
CCN1CCN(C(=S)c2ccc(Br)cc2)CC1	7.94 µM (active)	–
COc1ccc2oc(=O)c(C(=O)Oc3ccc(NC(C)=O)cc3)cc2c1	15.8 µM (active)	–
Cc1cccc(NC(=O)N(Cc2nc3ccccc3c(=O)[nH]2)C2CCCC2)c1	15.8 µM (active)	–
COc1ccc2[nH]cc(CCNc3ncncc3-c3ccccc3C)c2c1	0.0501 µM (active)	–
O=C(c1cnccn1)N1CCC2(CC1)CCN(c1ncccn1)CC2	inactive	–
CC(=O)OC[C@@H]1O[C@H](CCON=C(C)C)C=C[C@@H]1OC(C)=O	–	-20.6% [at 11.4 µM] (inactive)
CCn1c(SC)nnc1C1CCN(S(=O)(=O)c2ccc(OC)cc2)CC1	inactive	–
Fc1ccc(COc2ccc(Br)cc2CNCc2ccncc2)cc1	0.1 µM (active)	–
C[N+](C)(C)CCOC(N)=O	–	22.8% [at 25.6 µM] (inactive)

Compound	AC50	activity, negative = inhibition
Cc1ccc2nc(SCC(=O)NCc3cccs3)c(C#N)cc2c1	inactive	–
Cc1cnc(CNc2ncncc2-c2cccc(C#N)c2)cn1	inactive	–
COc1ccc(C(OCCN2CCC[C@@H](C(=O)O)C2)(c2ccc(OC)cc2)c2ccc(OC)cc2)cc1	inactive	–
Cc1ccnc(NS(=O)(=O)c2ccc(N=[N+]=[N-])cc2)n1	–	39.6% [at 11.4 µM] (inactive)
Cc1noc(C)c1-c1cncnc1NC1CC1	inactive	–
O=C(CCc1nc(-c2ccccc2)c(-c2ccccc2)o1)OCc1ccc(Cl)cc1	6.31 µM (active)	–
COc1ccc(Oc2ncc3nc(C)c(=O)n(-c4ccc(OC)cc4)c3n2)cc1	inactive	–
Cc1c(CCC(C)C)c(-n2ccnc2C)n2c(nc3ccccc32)c1C#N	inactive	–
N[C@@H](Cc1cccc([N+](=O)[O-])c1)C(=O)O	–	-6.46% [at 11.4 µM] (inactive)
COc1ccc(OCCNS(=O)(=O)c2ccc3oc4ccccc4c3c2)cc1	2.24 µM (active)	–
COC(=O)[C@@]1(Cc2ccccc2)[C@H]2c3cc(C(=O)N4CCCC4)n(Cc4ccc(C)o4)c3C[C@H]2CN1C(=O)c1ccccc1	2.51 µM (active)	–
CO/N=C\c1ccc(C(=O)N2[C@H](c3ccc(C)cc3)[C@@H](C)CC[C@H]2C(=O)OC)cc1	–	-39.6% [at 11.4 µM] (inactive)
CC(=O)N(O)CCCCCNC(=O)CCC(=O)N(O)CCCCCNC(=O)CCC(=O)N(O)CCCCCN	inactive	–
NS(=O)(=O)c1cc(Cl)c(Cl)c(S(N)(=O)=O)c1	inactive	–
O=C(CCC1CCCCC1)Nc1c2c(nn1-c1ccc(F)cc1)CS(=O)(=O)C2	15.8 µM (active)	–
COc1ccc(O[C@H]2C=C[C@@H](c3ccccc3)O[C@H]2COC(=O)CC/C(C)=N\O[C@@H](C)c2cn([C@H](CO)Cc3ccccc3)nn2)cc1	63.1 nM (active) and 631 nM (active)	–
CCOC(=O)C1CCCN(S(=O)(=O)c2ccccc2)C1 (stereo not given)	4.47 µM (active)	–
CC(=O)NNc1cccc(Cl)n1	inactive	–
COC(=O)c1sccc1-c1ccc(C(=O)Nc2cccnc2)o1	3.16 µM (active)	–
CN(C(=S)Nc1ccccc1F)C1(c2ccccc2Cl)CCCCC1=O (stereo not given)	1.26 µM (active)	–
C/C(CCN1CCc2nc(-c3ccccc3)c(-c3ccccc3)cc2C1)=N\OC[C@@H](O)COCc1ccco1	–	-21.9% [at 11.4 µM] (inactive)
CC(C)=NO[C@@H](C)c1cn([C@H](CO)Cc2ccccc2)nn1	–	-12.3% [at 11.4 µM] (inactive) and -23.6% [at 11.4 µM] (inactive)
CC(C)CCn1c(Oc2ccccc2Cl)nc2c1c(=O)n(C)c(=O)n2C	15.8 µM (active)	–
C/C(=N\NC(=O)CC1N=C(Cc2ccccc2)NNC1=O)c1ccc(Cl)cc1Cl (stereo not given)	28.2 µM (active)	–
CC(C)n1nnnc1SCC(=O)NCc1ccc2c(c1)OCO2	5.01 µM (active)	–
